# Values without a mark were called inactive. Records with an inconclusive call do not appear. A call without a number means that no potency is given here. Activity calls are given as the source filed them. Unless noted, calls follow the shape of the dose curve; as a rule, active = well fitted curve in the direction sought with a large enough effect; inconclusive = small, poorly fitted or top-dose-only effect, or another doubt; inactive = no such curve, though single readings can be large; an effect the other way counts as inactive or inconclusive.
# Assays:
# [1] = molecular target: 3',5'-cyclic-AMP phosphodiesterase 4B (Homo sapiens) (UniProt Q07343); experiment: qHTS Assay for Inhibitors of PDE-IV (AID 607; active = well fitted activation curve with a large enough effect in the main read-out, with a control signal flat, not every such curve was filed as active); settings: HEK293 ACTOne CNG channel cells, membrane potential fluorescence; series mostly up to 22.9 µM
# Procedure, shortened: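 ACTOne HEK293 cells carry a modified cAMP-gated CNG channel and express endogenous PDE4; plated 1000 cells/well, compounds up to 22.9 uM final. Membrane-potential dye fluorescence (ex 535/em 590) was read; parental cells received 10 uM forskolin + 100 uM RO 20-1724.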
# [2] = molecular target: Guanine nucleotide-binding protein G(i) subunit alpha-1 (Homo sapiens) (UniProt P63096); experiment: qHTS Assay for Inhibitors of RGS12 GoLoco Motif Activity (Green Fluorophore) (AID 879); settings: Galphai1/FITC-RGS12 GoLoco peptide, fluorescence polarization; series mostly up to 57.1 µM;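 also: negative values mean loss of peptide binding seen as reduced polarization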
# Procedure, shortened: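 A drop in FITC polarization marked displacement of the FITC-tagged RGS12 GoLoco peptide (10 nM) from Gαi1 (50 nM). Compounds were incubated 10 min at room temperature in Tris pH 7.5 buffer containing 150 mM NaCl, 0.1 mM GDP and 0.05% NP40; unlabeled peptide titration served as control.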
# [3] = molecular target: Cytochrome P450 3A4 (Homo sapiens) (UniProt P08684); experiment: qHTS Assay for Activators of Cytochrome P450 3A4 (AID 885); settings: recombinant CYP3A4, Luciferin-PPXE luminescence, 60 min; series mostly up to 57.1 µM; also: nearly all actives have a fitted effect of over 65% in size
# Procedure, shortened: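 CYP3A4 activity: Luciferin-PPXE O-dealkylation, 25uM substrate, 200mM KPO4, RT throughout. Read-out is luciferase luminescence; higher values reflect activation.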
# [4] = molecular target: Cytochrome P450 3A4 (Homo sapiens) (UniProt P08684); experiment: qHTS Assay for Inhibitors and Substrates of Cytochrome P450 3A4 (AID 884); settings: recombinant CYP3A4, Luciferin-PPXE luminescence; series mostly up to 57.1 µM; also: nearly all actives have a fitted effect of over 50% in size; also: potency is read from the fitted curve at half-maximal effect
# Procedure, shortened: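 Luminescent readout of luciferin produced by CYP3A4 (20 nM) dealkylation of Luciferin-PPXE, 25 uM (its KM). NADPH-driven reaction ran 60 min at RT after 10 min compound preincubation; data scaled to 57 uM ketoconazole as 100% inhibition.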
# [5] = Cell Viability - Mesenchymal (AID 546); settings: mesenchymal cells viability, qHTS; series mostly up to 91.7 µM;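 also: cells exposed to compound for 40 hours before reading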
# Procedure, shortened: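 In this qHTS cytotoxicity format, glomerulus-derived human mesenchymal kidney cells received compound for 40 hr, then luciferase-based ATP quantitation. Concentration-response data were fitted with the Hill equation.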
# [6] = Cellular Toxicity (caspase-3) HepG2 (AID 654); settings: HepG2 caspase-3 activation, luminescence, 0% = DMSO only, 100% = tamoxifen; series mostly up to 92.2 µM;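 also: cells exposed to compound for 16 hours before reading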
# Procedure, shortened: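 Caspase 3/7 activation is measured as a luminescence increase (aminoluciferin substrate) after 16 h compound exposure of human hepatocarcinoma HepG2 cells. AC50 values are Hill fits, scaled between DMSO baseline and 100 uM tamoxifen stimulation.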
# [7] = Cellular Toxicity (caspase-3) HUV-EC-C (AID 656); settings: HUV-EC-C cells, caspase-3 activation (apoptosis), vehicle = 0, 100 µM tamoxifen = 100%; series mostly up to 92.2 µM
# Procedure, shortened: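 HUV-EC-C cells (1000/well) in complete medium, compound-treated 16 h at 37 °C; caspase-3/7 activity read by Caspase-Glo 3/7 luminescence. Normalized to DMSO (basal) and 100 uM tamoxifen (100%); AC50 from Hill-equation concentration-response fits.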
# [8] = Cellular Toxicity (caspase-3) SHSY5Y (AID 657); settings: SH-SY5Y caspase-3 activation, DMSO zero, 10 µM staurosporine = 100%; series mostly up to 91.7 µM
# Procedure, shortened: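 SH-SY5Y human neuroblastoma cells, 1500/well, exposed to compound for 16 hours at 37 °C in complete medium. Caspase-3/7 activity read by Caspase-Glo luminescence after 1 hr at room temperature, normalized to DMSO and 10 uM staurosporine; AC50 from Hill fit.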
# [9] = Cellular Toxicity (caspase-3) BJ (AID 658); settings: BJ fibroblasts, luminescence, normalized: DMSO 0%, staurosporine 100%; series mostly up to 91.7 µM
# Procedure, shortened: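 Plated BJ cells (1000/well) rested 5 hr, received compound for 16 hr at 37 °C, then Caspase-Glo 3/7 reagent for 1 hr at room temperature before luminescence reading.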
# [10] = Cellular Toxicity (caspase-3) MRC-5 (AID 659); settings: MRC-5 cells, luminescence, normalized: DMSO 0%, 10 µM staurosporine 100%; series mostly up to 91.7 µM
# Procedure, shortened: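 Apoptosis readout in MRC-5 cells: luciferase light generated after caspase 3/7 cleaves a peptide-aminoluciferin substrate, measured post 16 hr compound incubation at 37 °C.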
# [11] = Cellular Toxicity (caspase-3) SK-N-SH (AID 661); settings: SK-N-SH caspase-3 activation, qHTS, DMSO as zero, staurosporine as full; series mostly up to 91.7 µM
# Procedure, shortened: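 Caspase 3/7 activation was read by luminogenic substrate cleavage after 16 hour treatment of SK-N-SH cells. Signal was scaled between DMSO and 10 uM staurosporine, and concentration-response data were fitted with the Hill equation for AC50.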
# [12] = Cellular Toxicity (caspase-3) H-4-II-E (AID 663); settings: H-4-II-E rat hepatoma, scaled: DMSO 0%, 100 µM tamoxifen 100%; series mostly up to 92.2 µM;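 also: cells exposed to compound for 16 hr before readout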
# Procedure, shortened: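 Caspase 3/7 activation measured in H-4-II-E cells in complete culture medium after 16 hr treatment at 37 °C, using luciferase-coupled substrate readout; AC50 values come from Hill-equation fits of normalized concentration-response data.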
# [13] = Cellular Toxicity (caspase-3) Hek293 (AID 664); settings: HEK293 caspase-3 activation, DMSO = 0%, 100 µM tamoxifen = 100%; series mostly up to 92.2 µM;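 also: cells exposed to compound for 16 h at 37 °C before readout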
# Procedure, shortened: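 Concentration-response qHTS: caspase 3/7 activation measured by luminescent aminoluciferin substrate cleavage after 16 h compound exposure of Hek 293 cells. AC50 from Hill equation, with DMSO as basal and 100 uM tamoxifen as 100%.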
# [14] = Cellular Toxicity (caspase-3) N2a (AID 665); settings: N2a cells, luminescence, normalized: DMSO 0%, 10 µM staurosporine 100%; series mostly up to 92.2 µM;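 also: compound exposure lasted 16 h at 37 °C before readout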
# Procedure, shortened: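 Caspase-3/7 activation measured as luminescence from Caspase-Glo reagent (1 h, room temperature) after 16 h compound exposure of mouse N2a cells. AC50 values from Hill-equation concentration-response, scaled between DMSO and 10 uM staurosporine.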
# [15] = Cellular Toxicity (caspase-3) NIH 3T3 (AID 666); settings: NIH 3T3 caspase-3 activation, apoptosis/toxicity, 0% DMSO, 100% is 100 µM tamoxifen; series mostly up to 92.2 µM;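 also: caspase signal read after 16 h compound exposure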
# Procedure, shortened: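 Caspase-Glo 3/7 luminescence reported caspase activation in 1000 NIH 3T3 cells/well after 16 h compound exposure at 37 C. DMSO set basal and 100 uM tamoxifen set 100% stimulation; concentration-response modeled with the Hill equation for AC50.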
# [16] = Cellular Toxicity (caspase-3) Renal Proximal Tubule (AID 667); settings: renal proximal tubule cells, primary cells freshly taken from rat, solvent-only wells 0%, staurosporine 100%; series mostly up to 91.7 µM;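 also: cells exposed to compound for 16 hours at 37 °C before detection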
# Procedure, shortened: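 Freshly isolated primary rat kidney proximal tubule cells, 1000/well, treated 16 hr at 37 °C, then Caspase-Glo 3/7 luminescence after 1 hr. Normalized to DMSO and 10 uM staurosporine; AC50 from Hill fit.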
# [17] = molecular target: Cytochrome P450 2C9 (Homo sapiens) (UniProt P11712); experiment: qHTS Assay for Inhibitors and Substrates of Cytochrome P450 2C9 (AID 883); settings: recombinant CYP2C9, luciferin-H luminescence, 60 min; series mostly up to 57.1 µM; also: nearly all actives have a fitted effect of over 60% in size
# Procedure, shortened: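 CYP2C9 deoxyluciferin hydroxylation, 37C, 60 min with NADPH regeneration; 10nM enzyme, 100uM Luciferin-H (KM). Glo detection reagent stopped reaction; luminescence normalized to sulphaphenazole (57uM) full inhibition.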
# [18] = molecular target: Cytochrome P450 2C19 (Homo sapiens) (UniProt P33261); experiment: qHTS Assay for Inhibitors and Substrates of Cytochrome P450 2C19 (AID 899); settings: recombinant CYP2C19, luciferin-H EGE luminescence; also: potency is read from the fitted curve at half-maximal effect; nearly all actives have a fitted effect of over 60% in size
# Procedure, shortened: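 In 50mM KPO4, the reaction held 5nM enzyme and KM-level (10uM) Luciferin-H EGE; it ran 60 min at 37C after NADPH regeneration and a 10 min compound preincubation. Luminescence values were scaled to 57uM ketoconazole as complete inhibition.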
# [19] = Cellular Toxicity (caspase-3) Jurkat (AID 655); settings: Jurkat caspase-3 activation, luminescence, DMSO = 0%, tamoxifen = 100%; series mostly up to 92.2 µM;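 also: cells exposed to compound for 16 h at 37 °C before reading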
# Procedure, shortened: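 Jurkat cells (5000/well) in complete medium exposed 16 h at 37 C; caspase-3/7 activity read by Caspase-Glo luminescence after 20 min at room temperature. Normalized to DMSO and 100 uM tamoxifen; AC50 from Hill fits.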
# [20] = Cellular Toxicity (caspase-3) Mesangial (AID 660); settings: mesangial cells, normalized: DMSO 0%, 100 µM tamoxifen 100%; series mostly up to 91.7 µM;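 also: cells exposed to compound for 16 h before the caspase read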
# Procedure, shortened: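 Caspase 3/7 activation measured by Caspase-Glo 3/7 luminescence (20 min, room temperature) following 16 h exposure of mesangial cells (1000/well); AC50 from Hill-equation fit, normalized to DMSO and 100 uM tamoxifen.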
# Chain of Cytochrome P450 3A4 (Homo sapiens) (P08684 whole entry, looked up): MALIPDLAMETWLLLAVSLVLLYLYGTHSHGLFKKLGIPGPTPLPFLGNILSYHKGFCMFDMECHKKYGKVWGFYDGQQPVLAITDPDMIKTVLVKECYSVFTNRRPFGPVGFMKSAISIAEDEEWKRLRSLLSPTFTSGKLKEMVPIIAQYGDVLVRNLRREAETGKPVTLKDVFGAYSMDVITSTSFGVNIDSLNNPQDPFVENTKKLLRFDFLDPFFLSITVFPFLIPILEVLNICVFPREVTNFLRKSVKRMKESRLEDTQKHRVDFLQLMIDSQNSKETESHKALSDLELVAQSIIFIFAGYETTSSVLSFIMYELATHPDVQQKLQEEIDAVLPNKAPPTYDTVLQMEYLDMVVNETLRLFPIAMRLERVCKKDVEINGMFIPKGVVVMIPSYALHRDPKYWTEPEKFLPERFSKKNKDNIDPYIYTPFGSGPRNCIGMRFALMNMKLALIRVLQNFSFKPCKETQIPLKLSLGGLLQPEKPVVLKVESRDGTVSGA
# Chain of 3',5'-cyclic-AMP phosphodiesterase 4B (Homo sapiens) (Q07343 whole entry, looked up): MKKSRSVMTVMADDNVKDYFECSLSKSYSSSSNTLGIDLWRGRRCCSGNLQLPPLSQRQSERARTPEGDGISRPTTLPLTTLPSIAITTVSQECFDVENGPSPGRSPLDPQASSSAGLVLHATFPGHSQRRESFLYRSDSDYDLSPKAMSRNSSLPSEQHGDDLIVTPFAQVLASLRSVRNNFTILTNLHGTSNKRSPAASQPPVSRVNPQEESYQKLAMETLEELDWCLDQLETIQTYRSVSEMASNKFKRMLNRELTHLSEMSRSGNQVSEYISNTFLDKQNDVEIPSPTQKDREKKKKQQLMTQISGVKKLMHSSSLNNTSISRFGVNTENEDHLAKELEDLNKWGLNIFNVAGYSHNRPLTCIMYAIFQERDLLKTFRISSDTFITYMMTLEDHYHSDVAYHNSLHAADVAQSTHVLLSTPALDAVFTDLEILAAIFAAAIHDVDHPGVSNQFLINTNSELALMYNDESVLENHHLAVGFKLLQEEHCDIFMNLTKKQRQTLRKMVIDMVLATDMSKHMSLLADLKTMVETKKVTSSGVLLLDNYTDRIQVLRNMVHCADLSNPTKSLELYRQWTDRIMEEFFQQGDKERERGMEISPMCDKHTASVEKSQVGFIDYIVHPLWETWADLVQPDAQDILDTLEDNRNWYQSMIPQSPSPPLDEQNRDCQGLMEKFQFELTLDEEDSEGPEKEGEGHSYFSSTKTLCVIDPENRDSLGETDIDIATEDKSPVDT
# Chain of Cytochrome P450 2C19 (Homo sapiens) (P33261 whole entry, looked up): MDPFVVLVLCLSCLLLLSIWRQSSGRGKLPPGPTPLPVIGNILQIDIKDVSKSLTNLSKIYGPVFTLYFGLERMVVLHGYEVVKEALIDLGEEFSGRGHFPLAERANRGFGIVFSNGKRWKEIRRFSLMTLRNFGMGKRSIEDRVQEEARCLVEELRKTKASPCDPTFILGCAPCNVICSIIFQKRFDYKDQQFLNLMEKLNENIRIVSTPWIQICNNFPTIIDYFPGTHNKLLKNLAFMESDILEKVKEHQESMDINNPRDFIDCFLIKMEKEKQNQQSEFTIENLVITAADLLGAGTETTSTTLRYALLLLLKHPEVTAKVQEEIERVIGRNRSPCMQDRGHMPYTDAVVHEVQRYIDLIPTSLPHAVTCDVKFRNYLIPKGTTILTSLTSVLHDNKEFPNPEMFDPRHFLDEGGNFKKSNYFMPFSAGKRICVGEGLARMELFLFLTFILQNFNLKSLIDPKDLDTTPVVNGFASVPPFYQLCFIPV
# Chain of Guanine nucleotide-binding protein G(i) subunit alpha-1 (Homo sapiens) (P63096 whole entry, looked up): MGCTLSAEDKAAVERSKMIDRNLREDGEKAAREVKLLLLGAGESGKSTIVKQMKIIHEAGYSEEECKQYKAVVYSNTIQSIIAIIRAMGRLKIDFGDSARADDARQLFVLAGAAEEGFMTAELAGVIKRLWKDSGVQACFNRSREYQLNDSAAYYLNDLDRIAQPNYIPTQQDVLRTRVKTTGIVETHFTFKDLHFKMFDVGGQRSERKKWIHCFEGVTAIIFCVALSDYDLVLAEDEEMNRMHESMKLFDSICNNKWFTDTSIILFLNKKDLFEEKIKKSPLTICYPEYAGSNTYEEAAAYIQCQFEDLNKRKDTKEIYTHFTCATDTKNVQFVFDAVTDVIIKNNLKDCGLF
# Chain of Cytochrome P450 2C9 (Homo sapiens) (P11712 whole entry, looked up): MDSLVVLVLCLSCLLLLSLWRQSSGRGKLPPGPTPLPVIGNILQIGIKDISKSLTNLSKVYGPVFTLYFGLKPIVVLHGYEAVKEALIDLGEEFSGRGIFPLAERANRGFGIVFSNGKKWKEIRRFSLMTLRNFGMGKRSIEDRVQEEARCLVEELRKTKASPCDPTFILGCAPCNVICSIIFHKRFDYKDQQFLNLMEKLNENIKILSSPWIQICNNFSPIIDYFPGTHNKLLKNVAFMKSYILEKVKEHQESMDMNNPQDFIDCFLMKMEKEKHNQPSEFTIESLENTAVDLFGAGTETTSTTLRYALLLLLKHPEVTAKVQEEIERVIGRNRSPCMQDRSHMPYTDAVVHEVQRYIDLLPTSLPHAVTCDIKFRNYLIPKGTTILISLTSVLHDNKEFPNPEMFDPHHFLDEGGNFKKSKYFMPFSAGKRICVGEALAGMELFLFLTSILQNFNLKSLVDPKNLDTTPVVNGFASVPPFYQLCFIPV
compound,measurement,setting,value
CC(=O)O[C@H]1C(=O)[C@@]2(C)[C@H]([C@H](OC(=O)c3ccccc3)[C@]3(O)C[C@H](OC(=O)[C@H](O)[C@@H](NC(=O)c4ccccc4)c4ccccc4)C(C)=C1C3(C)C)[C@]1(OC(C)=O)CO[C@@H]1C[C@@H]2O,outcome,[1],inactive
same,outcome,[2],inactive
CC(=O)c1cc2c(cc1O)OC(C)(C)C=C2,outcome,[3],inactive
CC(C)C(N)C(=O)OCCOCn1cnc2c(=O)[nH]c(N)nc21 (stereo unspecified),Potency,[4],inactive
Nc1ccccc1N,outcome,[5],inactive
same,outcome,[6],inactive
same,outcome,[7],inactive
same,outcome,[8],inactive
same,outcome,[9],inactive
same,outcome,[10],inactive
same,outcome,[11],inactive
same,outcome,[12],inactive
same,outcome,[13],inactive
same,outcome,[14],inactive
same,outcome,[15],inactive
same,outcome,[16],inactive
COc1ccc2c(OC)c3ccoc3nc2c1OC,outcome,[1],inactive
same,outcome,[17],inactive
same,Potency,[4],12.6 µM (active)
same,outcome,[3],inactive
same,Potency,[18],10 µM (active)
CC(=O)O[C@@H]1CC(C)=C2[C@H]1[C@H](C)CC[C@H]2/C=C(\C)C(=O)O,outcome,[5],inactive
same,outcome,[6],inactive
same,outcome,[19],inactive
same,outcome,[7],inactive
same,outcome,[8],inactive
same,outcome,[9],inactive
same,outcome,[10],inactive
same,outcome,[20],inactive
same,outcome,[11],inactive
same,outcome,[12],inactive
same,outcome,[13],inactive
same,outcome,[14],inactive
same,outcome,[15],inactive
same,outcome,[16],inactive
same,Potency,[4],inactive
COc1ccc(C[C@H](N)C(=O)N[C@@H]2[C@H](O)[C@H](n3cnc4c(N(C)C)ncnc43)O[C@@H]2CO)cc1,outcome,[1],inactive
same,outcome,[3],inactive
Cc1ccc(N)cc1O,outcome,[5],inactive
same,outcome,[6],inactive
same,outcome,[19],inactive
same,outcome,[7],inactive
same,outcome,[8],inactive
same,outcome,[9],inactive
same,outcome,[10],inactive
same,outcome,[20],inactive
same,outcome,[11],inactive
same,outcome,[12],inactive
same,outcome,[13],inactive
same,outcome,[14],inactive
same,outcome,[15],inactive
same,outcome,[16],inactive
same,Potency,[4],inactive
Nc1nc2c(ncn2[C@@H]2O[C@H](CO)[C@@H](O)[C@H]2O)c(=O)[nH]1,Potency,[4],inactive
Cc1ccccc1CN1C2=NCCN2C(=O)C2=C1CCN(Cc1ccccc1)C2,outcome,[1],inactive
same,"activity change, positive = activation",[3],-40.7% [at 11.4 µM]
